The text below walks through data of PubChem BioAssay AID1259343 (VanderVen Lab, College of Veterinary Medicine, Cornell …, 2017).

The term inhibition denotes the relative decrease from the control value, in per cent.

Out of some 6,200 compounds screened, about 2,900 (47%) were called active. Rule as the data show it: active = inhibition above about 50%; inactive = the rest. So high a share suggests a set chosen from earlier hits. Some of the results follow.

This assay in a line: Mycobacterium tuberculosis growth inhibition, primary screen (AID 1259343). Particulars: inhibition: at 10 µM, hits give high values; outcome: 10 uM.
Regarding `CC(NC(=O)c1ccc([N+](=O)[O-])o1)C12CC3CC(CC(C3)C1)C2` (stereo not drawn), the inhibition was 106% (active). For `CN(C(=O)/C=C/c1ccc([N+](=O)[O-])s1)c1ccccc1`, the inhibition was 6.56% (inactive).

With `O=C(/C=C/c1ccccc1)c1ccc(O)cc1O`, the inhibition is 96.2% (active). As for `CC1=CC(=NNc2ccc(S(N)(=O)=O)cc2[N+](=O)[O-])CC(C)(C)C1`, the figure is -10.6% (inactive). Consider `O=C(c1cnc2cc3c(cc2c1)OC1(CCCC1)O3)c1ccccc1O`, for which the inhibition was -7.11% (inactive). Take `CC(C)n1nccc1-c1nnc(NC(=O)c2ccccc2)o1`: the inhibition was 100% (active).

As for `CC(C)(C)OC(=O)Nc1cc2ccccc2cc1C(=O)O`, the inhibition is 79.6% (active). As for `CCc1nc2sc3c(NCCN(C)C)ncnc3c2c2c1CCCC2`, the figure is 47.1% (inactive); as for `O=C(CN1CCc2ccccc21)NC(=O)NCc1ccccc1`, 20.7% (inactive); as for `Cc1nc(-c2ccc(Oc3ccc(C(F)(F)F)cn3)cc2)no1`, 89.7% (active). For the compound `C=CCc1ccccc1OCCn1cnc2ccccc21`, the inhibition was 57% (active). `CC(C)c1ccc(NC(=O)CCN2CCN(CC3CCCO3)CC2)cc1` (stereo not drawn): the inhibition is 83.5% (active). In the case of `O=C(NC1CCS(=O)(=O)C1)c1ccc(-c2ccc(F)cc2)s1` (stereo not drawn), the inhibition is 79% (active). As for `COc1ccccc1OCCCCOc1ccccc1Cl`, the figure is 67.2% (active); as for `O=C(Cc1coc(-c2ccccc2)n1)NC1CCCC1`, 21.1% (inactive). As for `O=C(Cn1nnc([N+](=O)[O-])n1)c1cccs1`, the figure is 98.8% (active); as for `O=C(NNC(=O)c1cc(-c2ccccc2)no1)c1ccco1`, 96% (active). Consider `Cc1ccc(CSc2nc(CC(=O)NCc3ccccc3)cs2)cc1`, for which the inhibition is 62.1% (active).

Regarding `OCC1(Cc2ccccc2)CCCN(Cc2ccc(-c3ccco3)cc2)C1` (stereo not drawn), the inhibition entry is “inactive”. Regarding `CCOC(=O)CSc1ncnc2c1nnn2Cc1ccc(F)cc1`, the inhibition was -18.2% (inactive). As to `CC(NC(=O)CCl)c1cc2ccccc2o1` (stereo not drawn), the inhibition was 58.8% (active). As for `COc1ccc(-c2cc(O)cc3sc(=O)oc23)cc1`, the figure is 69.8% (active); as for `COc1ccc(NC(=O)CSCc2ccccn2)cc1OC(F)F`, 17.9% (inactive); as for `Cc1cc(C)cc(C(=O)C=C2NC(=O)CS2)c1`, -74.8% (inactive).

For the compound `O=C(CN1CCCC1c1ccccc1)Nc1cc(F)cc(F)c1` (stereo not drawn), the inhibition was 2.2% (inactive).

As for `CC(C)n1cc(CN2CCC(C(=O)Nc3cccc(-c4cccc(Cl)c4)c3)CC2)cn1`, the inhibition is 46.3% (inactive). As to `O=c1[nH]nc(SCc2cc(Cl)ccc2Cl)c(=O)[nH]1`, the inhibition was 54.7% (active).

Regarding `O=C(NCC1CCCCO1)c1coc(COc2cccc(C(F)(F)F)c2)n1` (stereo not drawn), the inhibition was 0.47% (inactive). `O=C(Nc1ccc(Cl)nc1)N1CCC(COCc2ccccc2)C1` (stereo not drawn): the inhibition was 95% (active).

With `O=C(O)c1cncnc1/C=C/c1ccccc1Br`, the inhibition was 3.04% (inactive).

On to `COc1ccc(NS(=O)(=O)c2ccc(Cl)c(Cl)c2)cc1`, for which the inhibition is 86.7% (active). To `CCOc1ccc(C2CC(c3ccc(F)cc3)=NN2C(=O)CN(C)C2CCCCC2)cc1` (stereo not drawn) belongs -49.7% (inactive); to `CCOC(=O)C(CC)Sc1nnc(NC(=O)c2ccc(Br)cc2)s1` (stereo not drawn), 91.5% (active). As for `CC(=O)c1cc(CN2CCOC(CCCc3ccccc3)C2)cs1` (stereo not drawn), the figure is 28.9% (inactive); as for `COC(=O)c1c(C)[nH]c(C(=O)NC(C)Cc2cccc(Cl)c2)c1C` (stereo not drawn), 30% (inactive).

As to `O=C(Cc1cc(-c2cc3ccccc3o2)on1)N1CCCCC1`, the inhibition is 22.8% (inactive). Consider `O=C(COc1ccc([N+](=O)[O-])cc1)NCC1CCCCC1`, for which the inhibition is -9.56% (inactive).

Take `CSc1nc(N2CCCC2)c2cnn(CCNC(=O)c3cccs3)c2n1`: the inhibition was 9.6% (inactive). In the case of `CC(NC(=O)c1cccs1)c1ccc(C(F)(F)F)cc1` (stereo not drawn), the inhibition is 69.9% (active). Turning to `Cc1cnn(C2CN(c3ccc(S(=O)(=O)C(F)(F)F)cc3)C2)c1`, the inhibition was 84.2% (active). Consider `Cc1ccccc1-c1nnn(Cc2cc(=O)n3c(C)cccc3n2)n1`, for which the inhibition was 32.9% (inactive). To `Fc1ccccc1-c1noc2nc(NC3CC3)ccc12` belongs 70.5% (active); to `Oc1cccc(/C=N\Nc2cc(N3CCCC3)nc(N3CCCC3)n2)c1`, 14% (inactive); to `CN1CC(CNC(=O)OCc2ccccc2)CC2c3cccc4c3c(cn4C)CC21` (stereo not drawn), 96.7% (active). As to `Clc1cc(CNCC2COc3ccccc3O2)cc2c1OCCO2` (stereo not drawn), the inhibition was 11.4% (inactive).

Consider `Nc1nnc(SCc2ccc(Br)cc2F)s1`, for which the inhibition was 28.8% (inactive). Turning to `CCNC(=O)c1ccc([N+](=O)[O-])o1`, the inhibition was 15.7% (inactive).

With `Fc1ccc(-c2nnn(CCCc3n[nH]c(Cc4ccccc4)n3)n2)cc1`, the inhibition is 37.6% (inactive). As for `CCc1c(C)nc(-n2nc(C)cc2NC(=O)c2cccc([N+](=O)[O-])c2)[nH]c1=O`, the figure is 99.7% (active); as for `O=C(Nc1ccc(C(F)(F)F)cc1Cl)c1cc([N+](=O)[O-])[nH]n1`, 102% (active); as for `Ic1ccc(Nc2nc3nonc3nc2NCc2ccco2)cc1`, 101% (active). `Oc1c(N=Nc2ccccc2)cc2c3c1CCCN3CCC2`: the inhibition is 16.8% (inactive). In the case of `Cc1cccc(-c2nc3c(NCc4ccccc4)nccc3[nH]2)c1`, the inhibition is 68.2% (active). Turning to `O=C(Nc1cccc(/C=C/c2ccccn2)c1)C1CCCC1`, the inhibition was 97.1% (active). For the compound `C=CCN=c1scc(-c2ccc(OC(F)F)cc2)n1N=C(C)c1ccc2c(c1)OCCO2`, the inhibition is 87% (active). As for `O=C(NC1CCN(c2ccccc2C(=O)NCc2ccc(F)cc2)CC1)c1ccc(C(F)(F)F)cc1`, the figure is -29.8% (inactive).

Turning to `COc1cc(CNCCO)cc(Cl)c1OCc1ccc(Cl)cc1Cl`, the inhibition was 83% (active). Regarding `Cc1ccc(CN(C)C(=O)COc2ccc(O)cc2)o1`, the inhibition was 80.2% (active). To `COc1ccc(CCc2nnc(CCC(=O)N3CCC(c4ccc(F)cc4)C3)o2)cc1` (stereo not drawn) belongs 15.2% (inactive); to `Cc1cc(-c2nc3c(C)cccc3o2)ccc1NC(=O)C(C)C`, 58.5% (active); to `Cc1noc(C)c1CN1CCN2C(C(=O)Nc3ccc(-n4cccc4)cc3)=COC2=NC1=O`, 90.5% (active). On to `CC1CC(C)CN(C(=O)c2cc3c(s2)CCC3)C1` (stereo not drawn), for which the inhibition was 8.3% (inactive). Take `CCCn1ncc(CN2CCOC(c3ccc(Cl)c(Cl)c3)C2)c1C` (stereo not drawn): the inhibition is 7.23% (inactive).

In the case of `O=S(=O)(Nc1cc(F)ccc1F)c1ccc(Cl)cc1F`, the inhibition is 64.4% (active). Consider `O=C(O)CCc1nc2ccccc2oc1=O`, for which the inhibition was 67.4% (active). On to `COc1cccc(C(=O)Nc2cc(-c3cccs3)nn2-c2nc(C)c(C)c(=O)[nH]2)c1OC`, for which the inhibition was -24.6% (inactive). On to `Cc1cc(Cl)cc(C)c1OCC(=O)NNc1ccc(F)cc1`, for which the inhibition was 96.3% (active). In the case of `CC(C)c1cc(C(=O)N2CCCC(C(=O)Nc3cccc(-c4ccc(F)cc4)c3)C2)on1` (stereo not drawn), the inhibition is 83.1% (active).
